# Measured values from PubChem BioAssay (EPA / NIEHS).
# The source made the active and inactive calls. The calls were made as follows: active = hit-call score of the fitted dose curve at least 0.9, where 1 is the maximum; inactive = score below 0.9.
# Read-out: Matrix Metallopeptidase 1 (MMP1), MMP1 (gene 4312)
# Test: BSK_BE3C_MMP1: BioMAP Diversity Plus: BE3C Assay for Matrix Metallopeptidase 1 (MMP1) Biomarker Activity (AID 2283024)
# Conditions: primary human bronchial epithelial cells; actives raise or lower the signal
# Summary of the method: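 Primary human bronchial epithelial cells were dosed with test chemicals, and MMP1 levels were measured by ELISA 24 h later. Data were fitted bidirectionally against DMSO as the negative control and activity baseline.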
SMILES,outcome,AC50
CS(=O)(=O)c1ccc([C@@H](C[C@H]2CCC(=O)C2)C(=O)Nc2cnccn2)cc1Cl,inactive,–
O=C(O)CN(CC(=O)O)CC(=O)O,inactive,–
CC1(C)C(=O)NC(=O)N1CO,inactive,–
CC(C)c1cccc(C(C)C)c1NC(=O)NS(=O)(=O)c1cc(C(C)(C)O)co1,inactive,–
CCCC(=O)O,inactive,–
C=CCCCCCCCCCCCC,inactive,–
CCCCC(CC)COP(=O)(OCC(CC)CCCC)OCC(CC)CCCC (centres undefined),inactive,–
NC1CCCCC1,inactive,–
CC(=O)CC(c1ccccc1)c1c(O)c2ccccc2oc1=O (centres undefined),inactive,–
C=CCc1ccc(OC)c(OC)c1,inactive,–
CC(C)OC(=O)C(C)(C)Oc1ccc(C(=O)c2ccc(Cl)cc2)cc1,–,13.3 µM (active)
CCCCCCCCCC[N+](C)(C)[O-],inactive,–
CCCCCCCC(=O)OC,inactive,–
Oc1ccc(O)cc1,–,2.96 µM (active)
CSc1ccc(Oc2ccc(S(N)(=O)=O)cc2CN(C)C)cc1C,inactive,–
CCc1cc(C2=C(C(=O)O)N(c3ccccc3C(F)(F)F)S(=O)(=O)c3ccccc32)cc2c1OCO2,–,10.8 µM (active)
NCCOCCOCCN,inactive,–
S=c1[nH]c2ccccc2s1,inactive,–
O=C(N[C@@H](c1ccccc1)[C@@H]1CCCCN1)c1cccc(C(F)(F)F)c1Cl,–,31.8 µM (active)
O=C1CCCCC1,inactive,–
Cc1ccc(C(C)(C)C)c(O)c1,inactive,–
CCN(CC)CCOc1ccc(C(=C(Cl)c2ccccc2)c2ccccc2)cc1,–,28 µM (active)
CC(=O)[C@@]1(O)CC[C@H]2[C@@H]3CCC4=CC(=O)CC[C@]4(C)[C@H]3CC[C@@]21C,–,8.47 µM (active)
CCCCC(CC)CO (centres undefined),inactive,–
CC(=O)O[C@]1(C(C)=O)CC[C@H]2[C@@H]3C=C(Cl)C4=CC(=O)[C@@H]5C[C@@H]5[C@]4(C)[C@H]3CC[C@@]21C,–,4.91 µM (active)
COc1ccc(OC(F)(F)F)cc1CN[C@H]1CCCN[C@H]1c1ccccc1,inactive,–
CC(COCC(C)OC(=O)c1ccccc1)OC(=O)c1ccccc1 (centres undefined),inactive,–
Cc1occc(=O)c1O,inactive,–
O=C(O)c1[nH]n(-c2ccc(S(=O)(=O)O)cc2)c(=O)c1N=Nc1ccc(S(=O)(=O)O)cc1,inactive,–
